This is one part of a sample in which hits are shown more often than they occur.
Shh pathway inh = blocks Sonic Hedgehog signaling; Shh-LIGHT2 Gli-luciferase reporter, 30 h; inhibition, % (test concentration not listed); 22,000 compounds, 2.1% hits;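 active means mean inhibition across valid replicates above about 65%, limit read from the data; inconclusive means mean under the limit, yet half or more replicates past it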;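 further: pathway switched on by Shh-conditioned medium diluted 1 in 25 in low serum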
MITF inh = inhibitors of MITF | TRPM1 promoter luciferase, luminescence, 24 h | inhibition, % (concentration not given with the values) | 37,000 compounds, 0.28% hits; in the data active means inhibition above about 85%; inconclusive means no clear call, values can overlap the other calls; inactive means below about 68%;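 further: human melanocyte line stably carrying TRPM1 promoter luciferase reporter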
BJeLR viability = BJeLR cell viability reduction | BJeLR fibroblasts viability, CellTiterGlo ATP luminescence, 48 h; HRASV12, hTERT and SV40 LT/ST transformed | viability loss activity score, % (test concentration not listed) | 30,000 compounds, 0.64% hits; in the data active means viability loss activity score above about 50%; inconclusive means no clear call, values can overlap the other calls; inactive means below about 35%;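 further: higher score means fewer live cells and less ATP luminescence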
Starred values were filed as active, the others as inactive; ? = inconclusive; · = no result shown; ! = not active in a repeat.

SMILES | Shh pathway inh | MITF inh | BJeLR viability
COc1cc(CC(CO)C(CO)Cc2cc(OC)c(O)c(-c3cc(CC(CO)C(CO)Cc4ccc(O)c(OC)c4)cc(OC)c3O)c2)ccc1O (configuration not stated) | 9 | · | ·
COC(C(=O)NCc1ccc(Cl)cc1Cl)c1ccccc1 (configuration not stated) | · | · | -3
C/C=C(/C)C(=O)O[C@H]1CC(C)(C)C[C@H]2C3=CCC4[C@@]5(C)CC[C@H](O[C@@H]6O[C@H](C(=O)O)[C@@H](O[C@@H]7O[C@H](CO)[C@H](O)[C@H](O)[C@H]7O[C@@H]7O[C@H](CO)[C@@H](O)[C@H](O)[C@H]7O)[C@H](O)[C@H]6O[C@@H]6O[C@@H](C)[C@H](O)[C@@H](O)[C@H]6O)C(C)(C)C5CC[C@@]4(C)[C@]3(C)C[C@@H](O)[C@@]12CO (some centres not stated) | 99* | 92* | 127*
N#Cc1cc2c(OCC(O)CN3CCN(C(c4ccccc4)c4ccccc4)CC3)cccc2[nH]1 (configuration not stated) | 103* | 99* | 1
C[C@H](CO)N1C[C@H](C)[C@H](CN(C)Cc2ccc(Cl)c(Cl)c2)Oc2c(NS(=O)(=O)c3cccs3)cccc2C1=O | 98* | 8 | 0
Cc1cccn2cc(-c3cccc(NC(=O)c4ccccc4)c3)nc12 | · | · | 1
C[C@@H]1C[C@@H]2O[C@H]2/C=C/C=C\C(=O)Cc2c(Cl)c(O)cc(O)c2C(=O)O1 | 43 | 3 | 81*
O=C(CCS(=O)(=O)c1cccc2nonc12)N1CCCCC1 | · | · | -5
COc1cc(CC(C)C(C)Cc2ccc(O)c(OC)c2)ccc1O (configuration not stated) | -59 | 47 | 118*
CC(C)CCNC(=O)c1ccc(CS(=O)(=O)c2ccc(Br)cc2)o1 | · | · | 4
CC(=O)Nc1ccc(S(=O)(=O)NCc2ccc(C(=O)NC3CCCC(C)C3C)cc2)cc1 (configuration not stated) | · | · | 1
Cc1ccc(S(=O)(=O)N(C)C[C@@H]2Oc3c(NC(=O)Nc4ccc(C(F)(F)F)cc4)cccc3C(=O)N([C@H](C)CO)C[C@H]2C)cc1 | -5 | 3 | -1
O=C(N1CCCCC1)C1(S(=O)(=O)c2ccc(Cl)cc2)CC1 | · | · | -2
C[C@H](CO)N1C[C@H](C)[C@H](CN(C)Cc2ccc(Oc3ccccc3)cc2)Oc2ccc(NC(=O)NC3CCCCC3)cc2C1=O | · | 5 | 2
CCOC(=O)c1cnc2c(C)c(C)ccc2c1NCCN(C)C | · | -33 | ·
CN(Cc1ccccc1)S(=O)(=O)c1ccc2c(c1)CCN2C(=O)C1CC1 | · | · | -2
COc1ccc(N2Cc3cccc(C(=O)Nc4cccc(OC)c4)c3C2=O)cc1 | · | · | -7
Cc1c(C2CCN(CCc3ccccc3)CC2)noc1-c1ccc(Cl)cc1 | 77* | -1 | 9
CCOC(=O)c1cc(-c2ccccc2)sc1NC(=O)CCN1CCN(CC)CC1 | · | · | 51*
C=C1C(C2(C)C=CC(=O)C(C)(C)C2CC(=O)OC)CC[C@@]2(C)[C@H](c3ccoc3)OC(=O)C3OC132 (some centres not stated) | ? | 66 | 91*
CC1=CCC[C@@H]2[C@](CCc3ccoc3)(C(=O)O)[C@H](C)CC[C@@]12C | -47 | -7 | -3
N#C/C(=C\Nc1cc(C(F)(F)F)cc(C(F)(F)F)c1)S(=O)(=O)Cc1ccc(Cl)cc1 | 107* | 72 | 12
Cc1ccccc1C(=O)Nc1cccc(-c2cn3ccccc3n2)c1 | · | · | 5
Cc1cc(Br)ccc1NCc1ccc2c(c1)OCO2 | -35 | -68 | -5
Cc1ccc(-c2nc(NC(=O)C(C(C)C)N3C(=O)c4ccccc4C3=O)sc2C)cc1 (configuration not stated) | · | · | 3
SMILES | Shh pathway inh | MITF inh | BJeLR viability
COC(=O)CNC(c1ccccc1)c1cc(Br)ccc1NC(=O)c1ccccc1Cl (configuration not stated) | · | · | -5
C[C@@H]1O[C@@H](O[C@H]2[C@H](O[C@H]3CC[C@@]4(C)C(CC[C@]5(C)C4CC=C4C6CC(C)(C)CC[C@]6(C(=O)O[C@@H]6O[C@H](CO[C@@H]7O[C@H](CO)[C@@H](O[C@@H]8O[C@@H](C)[C@H](O)[C@@H](O)[C@H]8O)[C@H](O)[C@H]7O)[C@@H](O)[C@H](O)[C@H]6O)CC[C@]45C)[C@]3(C)CO)OC[C@H](O)[C@@H]2O)[C@H](O)[C@H](O)[C@H]1O (some centres not stated) | -8 | · | ·
C[C@H](CO)N1C[C@H](C)[C@H](CN(C)S(=O)(=O)c2ccc(Cl)cc2)Oc2c(NC(=O)Nc3ccc(C(F)(F)F)cc3)cccc2C1=O | 100* | 10 | 1
COc1ccc(-c2nc3ccccc3s2)cc1 | -36 | 70 | 60*
COc1ccc(CNC(=O)C(NS(=O)(=O)c2ccc3nc(C)sc3c2)C(C)C)cc1 (configuration not stated) | · | · | 3
COc1ccc(NC(=O)Nc2cccc3c2O[C@H](CN(C)S(=O)(=O)c2ccc(Cl)cc2)[C@H](C)CN([C@@H](C)CO)C3=O)cc1 | 33 | -6 | 0
Cc1noc(C)c1NC(=O)N(C)C[C@H]1Oc2ccc(NC(=O)CCN3CCOCC3)cc2CC(=O)N([C@@H](C)CO)C[C@H]1C | 67* | 0 | ·
CC1=CC2OC3[C@H](O)C[C@](C)([C@@]2(CO)CC1=O)[C@]31CO1 (some centres not stated) | 95* | 47 | 37
CCCCN(C)C(=O)Cc1c(C(=O)O)[nH]c2ccc(Cl)cc12 | · | · | 2
O=C(NC1CCCCC1)N1c2ccccc2CCc2ccccc21 | · | · | -1
Cc1cc(C(=O)Nc2cccc3c2O[C@H](CN(C)Cc2ccc(Oc4ccccc4)cc2)[C@H](C)CN([C@@H](C)CO)C3=O)n(C)n1 | -20 | -16 | 4
CC(C)CNC(=O)c1cc(-c2ccc(Cl)cc2)on1 | · | · | 5
Cc1ccc2nc(-c3ccccc3)cn2c1 | · | · | 78*
CC1C(=O)C(C)C(c2ccc(N(C)C)cc2)NC1c1ccc(N(C)C)cc1 (configuration not stated) | · | · | 2
Cc1cc(C(=O)Nc2cccc3c2O[C@@H](CN(C)Cc2ccc(Oc4ccccc4)cc2)[C@H](C)CN([C@H](C)CO)C3=O)n(C)n1 | 69* | 42 | 3
CCc1ccc(/C=C2\C(=N)N3N=C(S(C)(=O)=O)SC3=NC2=O)cc1 | · | · | -2
Cc1ccc(N2CCN(c3ccc(C)cc3)C2c2cccs2)cc1 | · | · | 1
CCOC(=O)c1c(-c2ccccc2)oc2c(-c3ccccc3)cc(O)cc12 | · | · | -1
CC1CCCCC1NC(=O)c1cnn2c(C(F)(F)F)cc(-c3ccccc3)nc12 (configuration not stated) | · | · | 2
